From PubChem BioAssay
Epigenetic derep – regulators of epigenetic silencing causing reporter derepression in mouse cells | murine LDR cells, GFP reporter derepression, 30 h | Potency, µM (highest dose often 53.9 µM), for the others: top-dose GFP activation, usual class: activators | hit rate 0.2% among 280,000 | AID 1865; further: % of control where 0% means no effect; nearly all actives have a fitted effect of over 60% in size
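Murine LDR cells bearing a silenced CMV-driven GFP reporter were exposed to compound for 30 h at 37 C. After PBS washes, GFP-positive cells (20-120 um objects) counted by laser-scanning microplate cytometry.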
ClpP mod – qHTS Assay for Activators of ClpP; ATP-dependent Clp protease proteolytic subunit (Bacillus subtilis (strain 168)), P80244; purified B. subtilis ClpP, FRET peptide cleavage, 20 min; Potency, µM (doses to about 57.5 µM), for the others: at the top dose activity change, negative = active; hit rate 1.9% among 340,000; AID 651965, 2013; active means well fitted falling curve with a large enough effect; inconclusive means small, poorly fitted or top-dose-only effect; inactive means no such curve, though single readings can be large or run the other way; further: the source files actives as falling curves though it sought activators and does not explain the sign; nearly all actives have a fitted effect of over 65% in size
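Buffer: 100 mM Tris/HCl pH8, 100 mM KCl, 0.05% low protease BSA, 2.5% glycerol, 0.01% Tween-20. ClpP 10 microg/mL final; 20 min RT; delta FRET normalized to ADEP and DMSO controls.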
Gal4-VP16 FLuc – counter-screen for ROR gamma inhibitors: Gal4-VP16 reporter. Drosophila S2 Gal4-VP16 UAS-luciferase, luminescence, 20 h. Potency, µM (titrated, usually from 53.6 µM), for inactives: at the top dose activity, negative = inhibition, most hits filed as inhibitors. hit rate 3.5% among 310,000;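 further: Gal4-VP16 expression switched on by copper sulfate through the metallothionein promoter; on the % scale 0 is the no-effect control and ±100 the full control effect; nearly all actives have a fitted effect of over 50% in size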
PINK1 expr mod – PINK1 expression modulation | hit rate 0.2% among 410,000 | PINK1 immunofluorescence, high-content cytometry, 24 h | Potency, µM (highest dose often 76.6 µM), for the others: top-dose activation (PINK1 increase), hits mostly activators; active means well fitted activation curve with a large enough effect; inconclusive means small, poorly fitted or top-dose-only effect; cell line not stated here; further: % of control where 0% means no effect; nearly all actives have a fitted effect of over 65% in size
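Compound titrations (5 concentrations, 24 h) on a stable cell line; DMSO and CCCP controls. Endpoint: fixed-cell PINK1 immunofluorescence with mitochondrial, cell and nuclear markers, scanned by microplate cytometer.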
RORg inh – inhibitors of mouse ROR gamma transcriptional activity; Drosophila S2 Gal4-RORgamma UAS-luciferase reporter, 20 h; Potency, µM (titrated, usually from 53.6 µM), for inactives: at the highest dose activity change, negative = inhibition, actives largely listed as inhibitors; hit rate 5.4% among 310,000; AID 2551; further: on the % scale 0 is the no-effect control and ±100 the full control effect; nearly all actives have a fitted effect of over 60% in size
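ROR gamma transcriptional activity was tracked as Gal4-UAS luciferase output in stably transfected Drosophila Schneider cells, with compound added 1 hr before 700 uM copper sulfate induction and a 20 hr ambient-temperature incubation.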
Sfp PPTase inh – Sfp phosphopantetheinyl transferase inhibition; Biochemical Sfp PPTase activity, qHTS; Q9F4F7; hit rate 3.5% among 310,000; Potency, µM, without a hit: largest response in the series, negative = inhibition, most hits filed as inhibitors;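 further: the enzyme is Sfp with the accession as filed and its product quenches rhodamine fluorescence; 0% = enzyme reaction without inhibitor and -100% = no enzyme wells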
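Buffer: 50 mM Hepes-Na pH 7.6, 10 mM MgCl2, 0.01% Nonidet P-40, 0.01% BSA. Enzyme 15 nM, pre-exposed to compound 15 min; substrates then added and fluorescence change tracked over 30 min.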
Numbers without * were called inactive; ? = inconclusive; / = not tested or not shown; [ ] = remark or other dose. A selection: hits, their analogues and other compounds. The true share with any hit is near 8.1%. Unless noted, the call rests on the fitted dose curve; in most records, active means well fitted curve in the direction sought with a large enough effect; inconclusive means small, poorly fitted or top-dose-only effect, or another doubt; inactive means no such curve, though single readings can be large; an effect the other way counts as inactive or inconclusive. Potency means the concentration at half of the fitted maximal effect.

SMILES	Epigenetic derep	ClpP mod	Gal4-VP16 FLuc	PINK1 expr mod	RORg inh	Sfp PPTase inh
CCc1n[nH]c(=S)n1/N=C/c1ccccc1OCc1ccc(Cl)cc1	0%	/	-18%	13%	-9%	?
Cc1ccc(S(=O)(=O)n2ccc3c(OCCOCCNCc4ccc(F)cc4)cccc32)cc1	/	0%	?	-3%	-89%	71µM*
Oc1ccc(/C=N/NC(=S)Nc2cccnc2)c(O)c1	-1%	-13%	?	-2%	-36%	-2%
Cc1cnc(-n2ncc(C(=O)NCc3ccccn3)c2C2CC2)nc1-c1cccs1	/	/	/	2%	/	/
CC1CCCN(CCCNC(=O)Cn2ncc3c([nH]c4ccccc43)c2=O)C1 (stereo unspecified)	-1%	5%	/	1%	/	/
COC(=O)C1=NN(C(=O)c2ccc(Br)cc2)C(O)(C(C)(C)C)C1 (stereo unspecified)	-3%	/	?	0%	?	14%
CC(=O)Nc1cccc(C(=O)NCc2ccc3c(c2)CCN3C(=O)c2ccc(F)cc2)c1	-1%	0%	/	2%	/	/
COc1cccc(C(=O)NCC2Cc3c(F)ccc(-c4ncccn4)c3O2)c1OC (stereo unspecified)	/	/	/	0%	/	/
Fc1ccc(-c2csc3[n+]2CCS3)cc1	1%	1%	-2%	4%	5%	25%
COc1ccc(NC(=O)COc2coc(CN3CCN(c4ccccc4)CC3)cc2=O)cc1	/	28µM*	/	4%	/	/
CCC(C)c1ccccc1NC(=O)COC(=O)c1ccc2[nH]c3c(c2c1)CCCC3 (stereo unspecified)	-1%	32µM*	20µM*	?	6%	20%
Cc1ccc(C2CC(c3ccco3)n3ncnc3N2)cc1 (stereo unspecified)	1%	-4%	10%	2%	-27%	?
CCc1ccccc1Nc1nc2ccccc2n2cnnc12	0%	12%	/	2%	/	/
COc1cccc(CN2C(=O)NC(C)(C3CCN(Cc4cnn(C)c4C)CC3)C2=O)c1OC (stereo unspecified)	/	/	/	1%	/	/
CC(C)(C)c1ccc(S(=O)(=O)NCc2ccccn2)cc1	/	0%	?	0%	-142%	13%
Cc1[nH]c(=O)c(C#N)c2c1CCCC2	0%	28µM*	1%	10%[38.3 µM]	46%	-2%
O=C(Nc1cc(F)ccc1F)c1cnn2c1NC(=C1CC1)C=C2C(F)F	/	0%	/	0%	/	/
CCOc1cc(NS(C)(=O)=O)c(OCC)cc1NC(=O)c1cccs1	1%	-1%	3%	0%[38.3 µM]	35%	3%
C(=N\Nc1nc(-c2cccnc2)nc2ccccc12)/c1ccccc1	0%	/	-10%	-1%	?	-18%
CCOc1ccc(CCNC(=O)c2nnc(Cc3ccc(Cl)cc3Cl)o2)cc1OCC	3%	2%	/	2%	/	/
CCc1ccccc1N1CSC2=C(C#N)C(c3cc(OC)c(OC)cc3OC)CC(=O)N2C1 (stereo unspecified)	0%	1%	-9%	3%	?	0.89µM*
NC1(C(=O)O)CCc2cc(P(=O)(O)O)ccc21 (stereo unspecified)	0%	/	/	/	/	56µM*
CC(C)OCCCn1c(=S)[nH]c2ccc(N3CCOCC3)cc2c1=O	1%	32%	-1%	4%[38.3 µM]	22%	?
O=c1c(/C=C(\O)c2ccc(F)cc2)nc2ccccc2n1-c1ccccc1	13µM*	1%	3%	28%	-2%	?
CN1/C(=C\C=C(C#N)C#N)C(C)(C)c2ccccc21	25µM*	-2%	3%	5%	-1%	4%
SMILES	Epigenetic derep	ClpP mod	Gal4-VP16 FLuc	PINK1 expr mod	RORg inh	Sfp PPTase inh
Cc1cc(-c2csc(Nc3ccccn3)n2)ccc1F	/	-2%	?	?	1µM*	17%
CCCCOc1ccc(C2c3c(oc4ccccc4c3=O)C(=O)N2c2nc(C)c(C(=O)OCC)s2)cc1OC (stereo unspecified)	1%	1%	/	2%	/	/
CCc1nc(-c2cc(S(=O)(=O)N3CCN(c4ccc(F)cc4)CC3)ccc2OC)no1	-3%	?	/	1%	/	/
CN1CCN(C(=S)C(=O)Nc2ccccc2)CC1	2%	-1%	-5%	1%	20%	50µM*
Cc1occc1C(=O)N/N=C/c1c[nH]c2ccccc12	-2%	-2%	-24%	-1%[38.3 µM]	?	3%
O=Cc1cccc(Br)c1	/	/	-7%	/	1%	/
CCOC(=O)CN1NC2(CCCCCCC2)NC1=S	-1%	0%	-18%	-1%	4µM*	40µM*
O=C(NC(=S)N1CCN(c2ccccc2)CC1)c1c(F)cccc1F	/	-1%	1.4µM*	3%	0.71µM*	17%
Cc1cc(Br)ccc1SCC(=O)OC/C(O)=C(\C#N)c1nc2ccccc2[nH]1	15%	-9%	?	13%	0%	9%
Cc1c(C)n(Cc2ccc(F)cc2)c2ccc(C(=O)N3CCN(c4ccc(Cl)cc4)CC3)cc12	4%	-23%	/	-1%	/	/
CC(C)C(=O)OC/C(O)=C(\C#N)c1nc2ccccc2[nH]1	1%	/	10µM*	-1%	6.3µM*	12%
CCC(=O)Nc1cccc2c1C(=O)N(C)C2=O	1%	25µM*	2%	2%	-25%	17%
CN(CCc1ccccn1)C(=O)Nc1ccc(C(C)(C)C)cc1	-1%	28µM*	5%	1%	23%	4%
COc1ccc(CNCC(=O)Nc2cccc(S(N)(=O)=O)c2)cc1	-2%[10.1 µM]	35µM*	-2%[10 µM]	3%	1%	?
N#Cc1nc(-c2ccc(OCc3ccc(Cl)cc3)cc2)oc1NCCCn1ccnc1	-2%	25µM*	-3%	1%	0%	-6%
COc1ccc2c(c1)O[C@@H](c1ccc3c(c1)OCO3)[C@H](OC(=O)NS(=O)(=O)c1ccc(F)cc1)C2=O	-1%	/	10%	/	5%	1%
O=C(NNC(=S)NC(=O)c1cccc([N+](=O)[O-])c1)c1ccc(Br)cc1	/	/	?	1%	11µM*	-2%
CC(=O)Nc1ccc(SCc2ncc(-c3ccccc3)o2)cc1	/	/	-17%	-2%	-20%	-9%
Cc1ccc(-c2cc(C(=O)N3CCN(c4ccc(F)cc4)CC3)c3ccccc3n2)o1	-1%	?	-1%	0%	?	25µM*
